Screening results (PubChem BioAssay)
Compounds with a hit are over-represented: about 1.8% of the library has one in this group of screens.
Tb PGK inh: T. brucei PGK inhibition. P07378. PGK/GAPDH coupled, Kinase-Glo luminescence, 60 min. Potency, µM (doses to about 57.5 µM), inactives show at the highest dose activity change, negative = inhibition, actives largely listed as inhibitors. hit rate 0.043% among 380,000; note: % is set by controls: 0 for no effect and ±100 for the full control effect; nearly all actives have a fitted effect of over 60% in size
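Luminescent ATP detection (Kinase-Glo Plus) follows a 60-minute room-temperature incubation, with wells lacking PGK as controls. Buffer: 100 mM TEA (pH 7.6), 5 mM MgCl2, 0.01% Tween-20. Coupling enzyme GAPDH (100 nM final) supplies unstable 1,3-BPG in-well.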
Tb PFK inh: inhibitors of T. brucei phosphofructokinase | AID 485367 | T. brucei PFK, ADP-Glo luminescence | Potency, µM (highest dose often 57.5 µM), for inactives: top-dose activity, negative = inhibition, usual class: inhibitors | hit rate 0.17% among 330,000;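 note: 0% = uninhibited 1x PFK enzyme wells and -100% = no-enzyme wells; nearly all actives have a fitted effect of over 60% in size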
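PFK 1.25 nM, F6P 0.5 mM, ATP 0.1 mM, 0.1 M TEA pH 8.0, 5 mM MgCl2, 0.01% Tween20, 0.1% BSA; 45 min RT. ADP-Glo readout. qHTS titration up to 57 uM; curves fitted, compounds curve-classed.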
GLP-1R inv ag: acts as inverse agonist at human GLP-1 receptor; AID 624417; hit rate 1.6% among 410,000; HEK293 GLP-1R CRE-luciferase, luminescence, 24 h; GLP-1R form is constitutively active; Potency, µM (highest dose often 38.3 µM), without a hit: top-dose activity change, negative = inhibition, usual class: inhibitors; P43220; note: % is set by controls: 0 for no effect and ±100 for the full control effect; nearly all actives have a fitted effect of over 55% in size
Target sequence (P43220 whole entry, looked up): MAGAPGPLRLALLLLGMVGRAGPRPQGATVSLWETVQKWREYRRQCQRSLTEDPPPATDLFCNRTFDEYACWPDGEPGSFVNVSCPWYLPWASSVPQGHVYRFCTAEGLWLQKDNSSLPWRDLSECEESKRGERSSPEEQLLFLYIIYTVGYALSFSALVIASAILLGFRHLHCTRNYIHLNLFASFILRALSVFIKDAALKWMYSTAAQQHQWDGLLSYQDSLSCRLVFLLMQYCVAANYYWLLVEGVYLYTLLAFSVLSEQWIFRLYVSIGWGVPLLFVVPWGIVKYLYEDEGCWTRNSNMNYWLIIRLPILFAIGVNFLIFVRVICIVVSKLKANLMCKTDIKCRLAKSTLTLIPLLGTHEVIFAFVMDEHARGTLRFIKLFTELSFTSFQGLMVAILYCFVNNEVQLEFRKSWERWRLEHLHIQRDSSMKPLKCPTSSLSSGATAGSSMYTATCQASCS
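Inverse agonism was detected as reduced cAMP-driven luciferase luminescence after 24 h compound treatment. The cells were HEK293 clones expressing constitutively active human GLP-1R with the reporter. Reporter-only and GPR119 cell lines served as counterscreen controls.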
Pin1 inh: blocks the human prolyl isomerase Pin1 | Q13526 | Pin1 FP peptide displacement, HiFluor488, 10 min | Potency, µM (series often up to 115 µM), for inactives: at the top dose activity, negative = inhibition, most hits filed as inhibitors | hit rate 0.009% among 390,000 | AID 504891; active = well fitted inhibition curve with a large enough effect in the polarisation, with a control signal flat, not every such curve was filed as active; inconclusive = small, poorly fitted or top-dose-only effect, or effect the other way, or a change in a side signal; inactive = no such curve, though single readings can be large or run the other way; the % refers to the polarisation; note: % is set by controls: 0 for no effect and ±100 for the full control effect
Target sequence (Q13526 whole entry, looked up): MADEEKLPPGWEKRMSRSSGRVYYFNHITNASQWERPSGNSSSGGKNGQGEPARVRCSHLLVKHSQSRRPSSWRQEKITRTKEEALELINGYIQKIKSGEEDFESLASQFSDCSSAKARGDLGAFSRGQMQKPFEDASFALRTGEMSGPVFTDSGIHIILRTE
GLP1R cytotox: cytotoxicity counter-screen for GLP-1 receptor inverse agonists; HEK293 cAMP-luciferase reporter cells, luminescence, 24 h; Potency, µM (doses to about 38.3 µM), inactives show at the highest dose activity change, negative = inhibition, usual class: inhibitors; hit rate 0.13% among 410,000;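 note: loss of luciferase light is scored as toxicity; % is set by controls: 0 for no effect and ±100 for the full control effect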
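Quantitative HTS format, 1536 wells, 200 cells/uL seeded. Compounds: 23 nL, 24 h, 37 °C. Detection: luciferase reagent, luminescence at 12 min RT; decreased signal taken as cytotoxic.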
GLP1R ag: activates the human GLP-1 receptor; P43220; HEK293 GLP-1R CRE-luciferase, luminescence, 4-6 h; cells express a hypersensitive GLP-1R form; Potency, µM (series often up to 45.6 µM), without a hit: top-dose activation, actives largely listed as activators; hit rate 0.007% among 380,000; AID 624172; note: % of control where 0% means no effect
Numbers without * were called inactive; i = inactive; ? = inconclusive; nt = no result shown. Unless noted, calls come from the whole dose curve; as a rule, active = well fitted curve in the direction sought with a large enough effect; inconclusive = small, poorly fitted or top-dose-only effect, or another doubt; inactive = no such curve, though single readings can be large; an effect the other way counts as inactive or inconclusive. Potency is the fitted concentration of half-maximal effect.

SMILES | Tb PGK inh | Tb PFK inh | GLP-1R inv ag | Pin1 inh | GLP1R cytotox | GLP1R ag
CCCOc1ccccc1C1C(C(=O)Nc2ccccc2)=C(C)Nc2nnnn21 (stereo not given) | 5% | nt | 8.9µM* | -1% | ? | nt
NC(Cc1ccc(Cl)cc1)c1csc(Nc2ccc(C(=O)c3ccccc3)cc2)n1 (stereo not given) | nt | nt | ? | nt | 2% | -9%
CC(CNC(=O)CN1C(=O)COc2ccc(S(=O)(=O)N3CCCCCC3)cc21)c1ccccc1 (stereo not given) | 5% | nt | ? | 1% | -7% | nt
Cc1cc(C)cc(NC(=O)CSc2nc3c(oc4ccccc43)c(=O)n2-c2ccccc2F)c1 | 3% | nt | 15% | 28% | -10% | nt
CCN(CC)CCCn1c2c(c(SCC(=O)Nc3ccc(C)c(F)c3)nc1=O)CCC2 | 0% | -2% | 10µM* | -8% | 6% | 1%
C[N+]1(C)CCN(C[C@@](O)(c2ccccc2)C2CCCCC2)CC1 | nt | nt | nt | nt | nt | 5%
Cc1cc2ncn(-c3ncnc4sc5c(c34)CCCC5)c2cc1C | i | 5% | -44% | -3% | 6% | 16%
COc1ccc(OC)c(-c2nn(-c3ccccc3)cc2C(=O)N2CCc3ccccc3C2)c1 | -10% | 0% | 13µM* | 4% | 15% | 8%
CC(C)(C)Cc1c(-c2ccc(Cl)cc2)nc2ccc(Cl)cn12 | 6% | nt | ? | nt | 0% | -2%
O=C(Nc1ccc(Cl)cc1)C1CCN(c2nc3ccccc3n3cccc23)CC1 | 6% | nt | 6% | ? | 0% | nt
CCCCNc1nc2c(S(=O)(=O)c3ccc(C)c(C)c3)nnn2c2ccsc12 | -4% | nt | 64% | 0% | 4% | nt
O=S(=O)(c1ccc(Cl)cc1)c1nc(-c2ccco2)oc1SCc1ccc(F)cc1 | -5% | nt | ? | 43% | 23% | nt
COc1ccccc1/C=C/CN1CCCC(CO)(Cc2cccc(Cl)c2)C1 (stereo not given) | i | -2% | 11µM* | -1% | ? | 13%
COc1ccc(CCC(=O)NC2CC(=O)N(c3ccc(C)cc3)C2)cc1 (stereo not given) | i | nt | 4% | -19% | 2% | nt
CCOC(=O)c1cccc(NC(=O)c2cc3c(Cl)nc4ccc(C)cc4c3s2)c1 | 1% | nt | 9% | 11% | 2% | nt
Cc1ccc(N2C(=O)N(CC(=O)Nc3ccc(F)c(F)c3)C(=O)C2C)cc1 (stereo not given) | 2% | 0% | ? | -5% | 2% | -14%
COc1ccccc1CNc1nc(Nc2ccc(C)cc2C)c2sccc2n1 | nt | nt | 10µM* | nt | -13% | 0%
O=C1N=C(N2CCOCC2)S/C1=C/c1ccc(-c2ccc(F)cc2)o1 | -7% | -2% | 19% | 3% | 18% | 5%
C/C(=N\NC(=S)NCCc1ccccc1)c1ccc(C#N)cc1 | -5% | -5% | 1% | ? | -5% | 0%
O=C(O)c1ccccc1NS(=O)(=O)c1ccc(N/N=C/c2cccc(O)c2O)c([N+](=O)[O-])c1 | 8.9µM* | nt | 0% | nt | ? | -4%
COc1ccccc1C(=O)Nc1ccnn1C1CCN(CCCC2CCCC2)CC1 | -5% | 1% | ? | -5% | ? | -3%
Cc1nc2c(sc(=S)n2Cc2ccco2)c(=O)n1CC(=O)Nc1ccc(F)cc1 | -6% | 13% | -5% | 2% | 1% | 5%
c1ccc(C(c2ccccc2)c2noc(CN3CCN(C4CCCC4)CC3)n2)cc1 | 6% | 4% | 13µM* | -1% | 0% | 6%
Cc1cccc(NC(=O)CSc2nc3ccccc3c3nc(CCc4c(C)n[nH]c4C)nn23)c1 | 4% | -2% | ? | -2% | 5µM* | -16%
CC(NC(=O)c1ccco1)c1nc(-c2ccc(C(C)(C)C)cc2)no1 (stereo not given) | 5% | -2% | 10µM* | -7% | -21% | 19%
SMILES | Tb PGK inh | Tb PFK inh | GLP-1R inv ag | Pin1 inh | GLP1R cytotox | GLP1R ag
CC(=O)C1=C(c2ccc(Cl)c(Cl)c2)N(C(C)=O)n2c(nnc2-c2ccccc2)S1 | -4% | nt | 13% | -3% | -3% | nt
Cc1ccc(NS(=O)(=O)c2ccc(C(=O)N3CCCN(C)CC3)cc2)cc1 | 1% | -4% | 5.6µM* | -2% | 0% | 0%
CCCCCCOc1ccc(NC(=O)CC2C(=O)N(CC)C(=S)N2Cc2ccco2)cc1 (stereo not given) | i | -2% | 7.1µM* | 32% | ? | -5%
Cc1ccc(S(=O)(=O)N2CCCC(C(=O)NCCc3ccc4c(c3)OCO4)C2)cc1 (stereo not given) | -7% | 0% | 13µM* | 2% | 15% | -6%
CCCN1C(=O)c2ccccc2NC1c1ccc(OC)c(CSc2ccccn2)c1 (stereo not given) | -2% | -7% | 13µM* | 8% | 5% | 17%
COc1ccc(-n2nc(C(=O)Nc3cc(OC)c(OC)c(OC)c3)c(=O)n(C)c2=O)cc1 | -3% | nt | 13% | -4% | 9% | nt
CC(C)NC(=S)N/N=C/c1c[nH]c2ccccc12 | -6% | -1% | ? | 0% | 10µM* | 21%
O=c1c2[nH]c3ccsc3c2cnn1Cc1ccccc1F | nt | nt | nt | -4% | nt | nt
O=C1NN(c2cccc(Br)c2)C(=O)/C1=C\c1ccc(O)cc1 | i | 24% | 10µM* | nt | ? | -2%
Cc1ccc(CNC(=O)c2ccc3c(c2)N(Cc2ccccc2F)C(=O)c2ccccc2S3(=O)=O)cc1 | i | nt | -3% | -7% | 2% | 0%
COc1ccccc1CN1C2CCCC1CC(NC(=O)/C=C/c1ccccc1)C2 (stereo not given) | i | -4% | 10µM* | -3% | ? | -1%
Clc1ccc(Cn2c(-c3cccnc3Cl)nc3ccccc32)cc1 | 1% | 0% | -9% | 2% | 8% | -6%
CCN(CC)CCCN=Cc1c(O)n(Cc2ccccc2)c(=O)c2ccccc12 | 0% | -7% | 13µM* | -1% | -10% | 14%
O=C1C2C3C=CC(O3)C2C(=O)N1Nc1ccccc1 (stereo not given) | -3% | nt | 8.9µM* | -3% | -4% | 4%
CCOc1ccc(C(=O)Nc2c(C(=O)c3ccc(OC)cc3)oc3ccccc23)cc1 | 2% | nt | -10% | 4% | -10% | 20%
C[C@H]1CN([C@@H](C)CO)C(=O)Cc2cc(NC(=O)C3CC3)ccc2O[C@H]1CN(C)Cc1ccc(Oc2ccccc2)cc1 | -4% | 1% | 10µM* | 4% | -8% | -3%
Cc1cc(C)cc(-n2nnc(-c3nc(-c4ccccc4F)no3)c2C)c1 | -1% | nt | 2% | -13% | 8% | nt
CN(Cc1ccccc1F)C(=O)c1ccc(Oc2ccccc2)cc1 | 2% | 1% | ? | -1% | -4% | 6%
CC(C)(C)C(c1nc2ccccc2[nH]1)n1c(-c2ccco2)nc2ccccc21 (stereo not given) | nt | nt | 26% | nt | -2% | nt
CCCCN1CC(COCc2ccccc2)Oc2cccc(OCCN3C(=O)[C@@H]4[C@H](C3=O)C3C=C[C@H]4C3)c2S1(=O)=O (stereo not given in full) | -8% | nt | 10µM* | 8% | -20% | -1%
